Assay results published in the supplement of paper PMC7411054.

Tests used:
Assay in all cases: phenotypically active (imaging signature differs from DMSO and reproducible) at any of 0.3-9 uM (binary (1 = active, 0 = inactive)); higher = active
Conditions in all cases: treatment time: 24 h
A549-ACTB-RAB5A = test system: A549-ACTB-RAB5A
Method in brief: (§1)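 Two criteria together defined phenotypic activity: deviation and reproducibility. Deviation meant ≥3 of 4 wells beyond the 95th percentile of Euclidean distances in solvent control wells, and reproducibility meant a median replicate Pearson correlation above the 95th percentile of non-replicates. Wells had been treated for 24 h at 0.3, 1, 3 or 9 µM in fifteen gene-edited A549, HepG2 and WPMY1 reporter lines before live imaging.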

A549-CANX-COX4 = test system: A549-CANX-COX4
Method in brief: as §1

A549-GM130-SQSTM1 = test system: A549-GM130-SQSTM1
Method in brief: as §1

A549-TP53BP1-CLTA = test system: A549-TP53BP1-CLTA
Method in brief: as §1

A549-TUBA1B-RELA = test system: A549-TUBA1B-RELA
Method in brief: as §1

HepG2-ACTB-RAB5A = test system: HepG2-ACTB-RAB5A
Method in brief: as §1

HepG2-CANX-COX4 = test system: HepG2-CANX-COX4
Method in brief: as §1

HepG2-GM130-SQSTM1 = test system: HepG2-GM130-SQSTM1
Method in brief: as §1

HepG2-TP53BP1-CLTA = test system: HepG2-TP53BP1-CLTA
Method in brief: as §1

HepG2-TUBA1B-RELA = test system: HepG2-TUBA1B-RELA
Method in brief: as §1

WPMY1-ACTB-RAB5A = test system: WPMY1-ACTB-RAB5A
Method in brief: as §1

WPMY1-CANX-COX4 = test system: WPMY1-CANX-COX4
Method in brief: as §1

WPMY1-GM130-SQSTM1 = test system: WPMY1-GM130-SQSTM1
Method in brief: as §1

WPMY1-TP53BP1-CLTA = test system: WPMY1-TP53BP1-CLTA
Method in brief: as §1

WPMY1-TUBA1B-RELA = test system: WPMY1-TUBA1B-RELA
Method in brief: as §1

Measured: phenotypically active

CC(C)[C@](O)(c1ccc2cc(OC(F)F)c(OC(F)F)cc2c1)c1c[nH]nn1
inactive: A549-ACTB-RAB5A 0 | A549-CANX-COX4 0 | A549-GM130-SQSTM1 0 | A549-TP53BP1-CLTA 0 | A549-TUBA1B-RELA 0 | HepG2-ACTB-RAB5A 0 | HepG2-CANX-COX4 0 | HepG2-GM130-SQSTM1 0 | HepG2-TP53BP1-CLTA 0 | HepG2-TUBA1B-RELA 0 | WPMY1-ACTB-RAB5A 0 | WPMY1-CANX-COX4 0 | WPMY1-GM130-SQSTM1 0 | WPMY1-TP53BP1-CLTA 0 | WPMY1-TUBA1B-RELA 0

O=C(O)c1cc(/N=N/c2ccc(O)c(C(=O)O)c2)ccc1O [olsalazine]
inactive: A549-ACTB-RAB5A 0 | A549-CANX-COX4 0 | A549-GM130-SQSTM1 0 | A549-TP53BP1-CLTA 0 | A549-TUBA1B-RELA 0 | HepG2-ACTB-RAB5A 0 | HepG2-CANX-COX4 0 | HepG2-GM130-SQSTM1 0 | HepG2-TP53BP1-CLTA 0 | HepG2-TUBA1B-RELA 0 | WPMY1-ACTB-RAB5A 0 | WPMY1-CANX-COX4 0 | WPMY1-GM130-SQSTM1 0 | WPMY1-TP53BP1-CLTA 0 | WPMY1-TUBA1B-RELA 0

C[C@H]1[C@H](C)CC[C@]2(C(=O)O[C@@H]3O[C@H](CO[C@@H]4O[C@H](CO)[C@@H](O[C@@H]5O[C@@H](C)[C@H](O)[C@@H](O)[C@H]5O)[C@H](O)[C@H]4O)[C@@H](O)[C@H](O)[C@H]3O)CC[C@]3(C)C(=CC[C@@H]4[C@@]5(C)C[C@@H](O)[C@H](O)[C@@](C)(CO)[C@@H]5CC[C@]43C)[C@H]12 [Asiaticoside]
inactive: A549-ACTB-RAB5A 0 | A549-CANX-COX4 0 | A549-GM130-SQSTM1 0 | A549-TP53BP1-CLTA 0 | A549-TUBA1B-RELA 0 | HepG2-ACTB-RAB5A 0 | HepG2-CANX-COX4 0 | HepG2-GM130-SQSTM1 0 | HepG2-TP53BP1-CLTA 0 | HepG2-TUBA1B-RELA 0 | WPMY1-ACTB-RAB5A 0 | WPMY1-CANX-COX4 0 | WPMY1-GM130-SQSTM1 0 | WPMY1-TP53BP1-CLTA 0 | WPMY1-TUBA1B-RELA 0

CN1C(CSCC(F)(F)F)Nc2cc(Cl)c(S(N)(=O)=O)cc2S1(=O)=O (stereo not given) [polythiazide]
inactive: A549-ACTB-RAB5A 0 | A549-CANX-COX4 0 | A549-GM130-SQSTM1 0 | A549-TP53BP1-CLTA 0 | A549-TUBA1B-RELA 0 | HepG2-ACTB-RAB5A 0 | HepG2-CANX-COX4 0 | HepG2-GM130-SQSTM1 0 | HepG2-TP53BP1-CLTA 0 | HepG2-TUBA1B-RELA 0 | WPMY1-ACTB-RAB5A 0 | WPMY1-CANX-COX4 0 | WPMY1-GM130-SQSTM1 0 | WPMY1-TP53BP1-CLTA 0 | WPMY1-TUBA1B-RELA 0

O=S(=O)(N[C@H](CO)C(C(F)(F)F)C(F)(F)F)c1ccc(Cl)s1 [begacestat]
inactive: A549-ACTB-RAB5A 0 | A549-CANX-COX4 0 | A549-GM130-SQSTM1 0 | A549-TP53BP1-CLTA 0 | A549-TUBA1B-RELA 0 | HepG2-ACTB-RAB5A 0 | HepG2-CANX-COX4 0 | HepG2-GM130-SQSTM1 0 | HepG2-TP53BP1-CLTA 0 | HepG2-TUBA1B-RELA 0 | WPMY1-ACTB-RAB5A 0 | WPMY1-CANX-COX4 0 | WPMY1-GM130-SQSTM1 0 | WPMY1-TP53BP1-CLTA 0 | WPMY1-TUBA1B-RELA 0

CN(C)/N=N/c1[nH]cnc1C(N)=O [dacarbazine]
inactive: A549-ACTB-RAB5A 0 | A549-CANX-COX4 0 | A549-GM130-SQSTM1 0 | A549-TP53BP1-CLTA 0 | A549-TUBA1B-RELA 0 | HepG2-ACTB-RAB5A 0 | HepG2-CANX-COX4 0 | HepG2-GM130-SQSTM1 0 | HepG2-TP53BP1-CLTA 0 | HepG2-TUBA1B-RELA 0 | WPMY1-ACTB-RAB5A 0 | WPMY1-CANX-COX4 0 | WPMY1-GM130-SQSTM1 0 | WPMY1-TP53BP1-CLTA 0 | WPMY1-TUBA1B-RELA 0

CCOc1cc(CC(=O)N[C@@H](CC(C)C)c2ccccc2N2CCCCC2)ccc1C(=O)O [repaglinide]
inactive: A549-ACTB-RAB5A 0 | A549-CANX-COX4 0 | A549-GM130-SQSTM1 0 | A549-TP53BP1-CLTA 0 | A549-TUBA1B-RELA 0 | HepG2-ACTB-RAB5A 0 | HepG2-CANX-COX4 0 | HepG2-GM130-SQSTM1 0 | HepG2-TP53BP1-CLTA 0 | HepG2-TUBA1B-RELA 0 | WPMY1-ACTB-RAB5A 0 | WPMY1-CANX-COX4 0 | WPMY1-GM130-SQSTM1 0 | WPMY1-TP53BP1-CLTA 0 | WPMY1-TUBA1B-RELA 0

COc1ccc2c(c1)N(C(C)=O)[C@H]1[C@@H]3CO[C@H](C)[C@@H]4CN5CC[C@]21[C@@H]5C[C@H]34 [Strychnospermine]
inactive: A549-ACTB-RAB5A 0 | A549-CANX-COX4 0 | A549-GM130-SQSTM1 0 | A549-TP53BP1-CLTA 0 | A549-TUBA1B-RELA 0 | HepG2-ACTB-RAB5A 0 | HepG2-CANX-COX4 0 | HepG2-GM130-SQSTM1 0 | HepG2-TP53BP1-CLTA 0 | HepG2-TUBA1B-RELA 0 | WPMY1-ACTB-RAB5A 0 | WPMY1-CANX-COX4 0 | WPMY1-GM130-SQSTM1 0 | WPMY1-TP53BP1-CLTA 0 | WPMY1-TUBA1B-RELA 0

CCCN(CCC)CCc1cccc2c1CC(=O)N2 [ropinirole]
inactive: A549-ACTB-RAB5A 0 | A549-CANX-COX4 0 | A549-GM130-SQSTM1 0 | A549-TP53BP1-CLTA 0 | A549-TUBA1B-RELA 0 | HepG2-ACTB-RAB5A 0 | HepG2-CANX-COX4 0 | HepG2-GM130-SQSTM1 0 | HepG2-TP53BP1-CLTA 0 | HepG2-TUBA1B-RELA 0 | WPMY1-ACTB-RAB5A 0 | WPMY1-CANX-COX4 0 | WPMY1-GM130-SQSTM1 0 | WPMY1-TP53BP1-CLTA 0 | WPMY1-TUBA1B-RELA 0

CCC(=C(CC)c1ccc(O)cc1)c1ccc(O)cc1 (stereo in doubt) [diethylstilbestrol]
inactive: A549-ACTB-RAB5A 0 | A549-CANX-COX4 0 | A549-GM130-SQSTM1 0 | A549-TP53BP1-CLTA 0 | A549-TUBA1B-RELA 0 | HepG2-ACTB-RAB5A 0 | HepG2-CANX-COX4 0 | HepG2-GM130-SQSTM1 0 | HepG2-TP53BP1-CLTA 0 | HepG2-TUBA1B-RELA 0 | WPMY1-ACTB-RAB5A 0 | WPMY1-CANX-COX4 0 | WPMY1-GM130-SQSTM1 0 | WPMY1-TP53BP1-CLTA 0 | WPMY1-TUBA1B-RELA 0

O=C1N(c2ccccc2)c2ccccc2C1(Cc1ccncc1)Cc1ccncc1 [linopirdine]
inactive: A549-ACTB-RAB5A 0 | A549-CANX-COX4 0 | A549-GM130-SQSTM1 0 | A549-TP53BP1-CLTA 0 | A549-TUBA1B-RELA 0 | HepG2-ACTB-RAB5A 0 | HepG2-CANX-COX4 0 | HepG2-GM130-SQSTM1 0 | HepG2-TP53BP1-CLTA 0 | HepG2-TUBA1B-RELA 0 | WPMY1-ACTB-RAB5A 0 | WPMY1-CANX-COX4 0 | WPMY1-GM130-SQSTM1 0 | WPMY1-TP53BP1-CLTA 0 | WPMY1-TUBA1B-RELA 0
